Assay results: PubChem BioAssay (NCI)
The panel holds about 83,000 compounds, 20% with a hit somewhere; the sample as a whole holds those more often.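 Testing used 96-well plates and a 48-hour single-concentration exposure. Example: -40 means 40% of the starting cells died.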 Active and inactive are the calls of the source. Rule for the calls: active = growth percent below 10; inactive = the rest.

Tests used:
Assay in all cases: NCI-60 one-dose screen, 48 h (100 = growth as untreated, 0 = no growth, -100 = all killed)
[1] = tested on: SK-MEL-2 melanoma; details: 10 µM unless noted
[2] = tested on: EKVX NSCLC; details: 10 µM unless noted
[3] = tested on: SN12C renal; details: 10 µM unless noted
[4] = tested on: UO-31 renal; details: 10 µM unless noted
[5] = tested on: ACHN renal; details: 10 µM unless noted
[6] = tested on: CAKI-1 renal; details: 10 µM unless noted
[7] = tested on: A498 renal; details: 10 µM
[8] = tested on: HL-60(TB) leukemia; details: 10 µM unless noted
[9] = tested on: CCRF-CEM leukemia; details: 10 µM unless noted
[10] = tested on: MOLT-4 leukemia; details: 10 µM unless noted
[11] = tested on: SR leukemia; details: 10 µM unless noted
[12] = tested on: RPMI-8226 leukemia; details: 10 µM unless noted
[13] = tested on: OVCAR-8 ovarian; details: 10 µM unless noted
[14] = tested on: OVCAR-5 ovarian; details: 10 µM unless noted
[15] = tested on: OVCAR-4 ovarian; details: 10 µM unless noted
[16] = tested on: SK-OV-3 ovarian; details: 10 µM unless noted
[17] = tested on: IGROV1 ovarian; details: 10 µM unless noted
[18] = tested on: OVCAR-3 ovarian; details: 10 µM unless noted
[19] = tested on: HS 578T breast; details: 10 µM unless noted
[20] = tested on: TK-10 renal; details: 10 µM unless noted

Measured: growth

CCn1c2ccccc2c2cc(C(=O)c3ccc(C)c4ccccc34)ccc21
inactive: [1] 24% | [2] 32% | [3] 22.7% | [4] 30.5% | [5] 23.9% | [6] 28.8% | [9] 18.2% | [12] 12.2% | [13] 22.8% | [14] 28.6% | [15] 48.5% | [16] 25.4% | [17] 21.4% | [19] 30.1%
active: [7] 7.13% | [8] 8.9% | [10] 7.66% | [11] 2.83% | [18] 7.68%

CC(=O)OC1CCC2(C)C(CCC3C2CC(=O)C2(C)C3CC(Sc3ccc(N(CCCl)CCCl)cc3)C2C(C)=O)C1 (configuration not stated)
inactive: [1] 93.3% | [2] 115% | [3] 87.3% | [4] 77.6% | [5] 72.3% | [6] 68% | [7] 103% | [8] 79.3% | [9] 63.1% | [10] 77.3% | [11] 51.5% | [12] 49% | [13] 84.1% | [14] 95.6% | [15] 84.4% | [16] 113% | [17] 116% | [18] 99.6% | [19] 110%

CC(=O)ONc1ccc([N+](=O)[O-])c(C(F)(F)F)c1
inactive: [1] 102% | [2] 87.6% | [3] 107% | [4] 77.2% | [20] 112% | [7] 103% | [8] 90% | [9] 97.7% | [10] 96.4% | [11] 103% | [12] 93.9% | [13] 109% | [14] 103% | [15] 98.2% | [16] 94.7% | [17] 107% | [18] 104% | [19] 90.7%

COC(=O)[C@@H](C)C[C@H](Cc1ccccc1)NC(=O)c1csc([C@@H](C[C@H](C(C)C)N(C)C(=O)C2(NC(=O)[C@H]3CCCCN3C)CCC2)OC(C)=O)n1
inactive: [1] 29.5% | [2] 31.7% | [3] 29.8% | [4] 43.3% | [5] 28.8% | [6] 27.7% | [12] 13.5% | [13] 27.2% | [14] 24% | [15] 50% | [16] 28.7% | [17] 23.2% | [19] 13%
active: [7] -2.79% | [8] -51.8% | [9] 10% | [10] 5.46% | [11] 5.54% | [18] -6.95%

COC(=O)[C@@H](C)C[C@H](Cc1ccccc1)NC(=O)c1csc([C@@H](C[C@H](C(C)C)N(C)C(=O)[C@H](C)NC(=O)[C@H]2CCCCN2C)OC(C)=O)n1
inactive: [1] 41.9% | [2] 53.6% | [3] 36% | [4] 66.4% | [20] 61.7% | [5] 48.2% | [9] 12.3% | [10] 33.2% | [12] 15.7% | [13] 26.4% | [14] 63.7% | [15] 60.3% | [16] 47.2% | [17] 47%
active: [8] -19.6% | [18] -0.67% | [19] 6.45%

CCOc1ccc(/C=C/[N+](=O)[O-])cc1
active: [12] -36.4%
inactive: [1] 101% | [2] 93.7% | [3] 94.5% | [4] 71.1% | [5] 96.3% | [6] 101% | [7] 78.1% | [8] 105% | [9] 90.6% | [10] 118% | [11] 67.5% | [13] 101% | [14] 89.8% | [15] 87.9% | [16] 111% | [17] 86.5% | [18] 86.3%

Cc1ccc(Nc2nc3c(s2)C2=CC[C@@H]4[C@H](CC[C@]5(C)C(=O)CC[C@@H]45)[C@@]2(C)CC3)cc1
active: [9] 7.68% | [12] -15.8%
inactive: [1] 46.3% | [2] 56.7% | [3] 60% | [4] 48.3% | [5] 20.1% | [6] 34.3% | [7] 51.3% | [8] 34% | [10] 12.3% | [11] 12.9% | [13] 58.4% | [14] 72.4% | [15] 44.8% | [17] 65% | [18] 16.7% | [19] 28.1%

CC[C@@H]1[C@@H](C)O[C@@](O)([C@@H](C)[C@H](O)[C@H](C)[C@H]2OC(=O)/C=C/C=C/[C@H](C)[C@@H]([C@@H](C)[C@@H](O)[C@H](C)[C@@]3(O)C[C@@H](O[C@H]4C[C@@H](O)[C@H](O)C(C)O4)[C@H](CC)[C@@H](C)O3)OC(=O)/C=C/C=C/[C@@H]2C)C[C@H]1O[C@@H]1C[C@@H](O)[C@H](O)C(C)O1 (some centres not stated)
active: [1] -92% | [2] -88.6% | [3] -75.1% | [4] -97% | [5] -96.8% | [6] -98.4% | [7] -97.5% | [8] -73.3% | [9] -61.5% | [10] -72.6% | [11] -49.1% | [12] -65.2% | [13] -75.9% | [14] -88.7% | [15] -95.6% | [16] -96.5% | [17] -71.4% | [18] -98%

C1CCC([PH+](C2CCCCC2)C2CCCCC2[PH+](C2CCCCC2)C2CCCCC2)CC1.O=C(C1[CH-]CCCC1)C1CCCC[N-]1.[Au] (configuration not stated)
active: [1] -52.6% | [2] -53.2% | [3] -52.3% | [4] -87.9% | [5] -74.6% | [6] -57.4% | [7] -51.3% | [8] -39.2% | [9] 2.64% | [10] -5.55% | [11] -1.52% | [12] -10.6% | [13] 3.3% | [14] -64.5% | [16] -52.2% | [17] -33.5% | [18] -77.7%

O=c1[nH]c2ccc([N+](=O)[O-])cc2c(=O)o1
inactive: [1] 111% | [2] 107% | [3] 98.2% | [4] 90.7% | [20] 104% | [5] 93.3% | [12] 98.5% | [13] 104% | [14] 101% | [15] 98.8% | [16] 102% | [17] 105% | [18] 113%

ClC1=C(Cl)C(Cl)(C2(Cl)C(Cl)=C(Cl)C(Cl)=C2Cl)C(Cl)=C1Cl
inactive: [1] 16.9% | [7] 67% | [14] 16.1% | [16] 87.1% | [19] 53.3%
active: [2] 5.58% | [3] -25.2% | [4] -89.6% | [20] -91.3% | [8] -36.3% | [9] -57.6% | [10] -36.7% | [11] -25.3% | [12] -37.8% | [13] 0.392% | [15] -30.2% | [17] -33.3% | [18] -77.4%

CNC(=O)Oc1ccc(N(C)C)cc1C(C)C
inactive: [1] 103% | [2] 95.5% | [3] 98.2% | [4] 88.7% | [5] 99.4% | [6] 40.9% | [7] 101% | [10] 75.3% | [11] 123% | [13] 105% | [14] 99.8% | [15] 85.9% | [16] 105% | [17] 109% | [18] 97.7% | [19] 94.8%

Clc1ccc(COC(Cn2ccnc2)c2ccc(Cl)cc2Cl)cc1 (configuration not stated)
active: [8] -40.2% | [10] -28.4% | [11] -25.9%
inactive: [1] 68.9% | [2] 30.7% | [3] 68.4% | [4] 20.7% | [20] 62% | [6] 21.4% | [7] 43.4% | [9] 30.6% | [12] 39.7% | [13] 51.8% | [15] 54% | [16] 91.2% | [17] 35% | [18] 40.4% | [19] 69.2%

Nc1c(F)cc(-c2nc3cc(F)ccc3[se]2)cc1Br
inactive: [1] 90.5% | [2] 32.7% | [3] 88.1% | [4] 60.1% | [5] 27.5% | [9] 95.5% | [10] 91.2% | [11] 15.7% | [12] 35.1% | [13] 93.1% | [15] 30.1% | [16] 39.7% | [19] 96.6%
active: [20] -4.6% | [14] 8.24% | [17] 5.47%

COc1ccc(/C=C\c2cc(OC)c(OC)c(OC)c2)cc1OCC(=O)Nc1nc2ccc(F)cc2s1
inactive: [1] 68.8% | [2] 57.7% | [3] 42.4% | [5] 25% | [6] 16.9% | [7] 29.5% | [8] 33.7% | [9] 40.4% | [10] 12.5% | [11] 13.8% | [12] 48.3% | [13] 29.2% | [14] 92.4% | [15] 51.1% | [16] 61.2% | [17] 17% | [18] 48.2% | [19] 33.8%
active: [4] 0.455%

COC(=O)[C@@H](C)C[C@H](Cc1ccccc1)NC(=O)c1csc([C@@H](C[C@H](C(C)C)N(C)C(=O)[C@@H](NC(=O)[C@H]2CCCCN2C)C(C)C)OC(C)=O)n1
active: [7] -7.32% | [8] -47.8% | [9] 0.404% | [10] 4.52% | [11] 6.8% | [12] 8.34% | [18] -24.4% | [19] -2.62%
inactive: [1] 16.3% | [2] 29.6% | [3] 23.3% | [4] 42% | [5] 12.6% | [6] 12.8% | [13] 22.7% | [14] 26.4% | [15] 44.6% | [16] 13.4% | [17] 25.7%
